# Reference: PubChem BioAssay (EPA / NIEHS)
# “And” between values parts separate entries of the source, which are not always exact repeats. Equal values may be shown once. More than one record can exist for a structure, and the calls need not agree. The source made the active and inactive calls. Rule for the calls: active = hit-call score of the fitted dose curve at least 0.9, where 1 is the maximum; inactive = score below 0.9.
# Experiments:
# [1] = read-out: Matrix Metallopeptidase 1 (MMP1), MMP1 (gene 4312); assay: BSK_hDFCGF_MMP1: BioMAP Diversity Plus: hDFCGF Assay for Matrix Metallopeptidase 1 (MMP1) Biomarker Activity (AID 2283064); settings: primary human foreskin fibroblasts; actives raise or lower the signal
# Procedure, shortened: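 ELISA read-out of MMP1 from human foreskin fibroblasts (primary skin cells), 24 h post-dose. Gain or loss of signal was fitted bidirectionally versus DMSO negative control; cytotoxicity was checked by SRB in parallel cultures.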
# [2] = read-out: Vascular cell adhesion molecule 1 (VCAM1), VCAM1 (gene 7412); assay: BSK_hDFCGF_VCAM1: BioMAP Diversity Plus: hDFCGF Assay for Vascular cell adhesion molecule 1 (VCAM1) Biomarker Activity (AID 2283065); settings: primary human foreskin fibroblasts; actives raise or lower the signal;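 for AC50: VCAM-1 protein level quantified by ELISA after 24 h chemical exposure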
# Procedure, shortened: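 ELISA readout of VCAM-1 on human dermal fibroblast primary cultures, 24 h after chemical exposure. Gain or loss of signal fitted in both directions against DMSO baseline.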
# [3] = read-out: Plasminogen activator inhibitor-1 (PAI1), SERPINE1 (gene 5054); assay: BSK_hDFCGF_PAI1: BioMAP Diversity Plus: hDFCGF Assay for Plasminogen activator inhibitor-1 (PAI1) Biomarker Activity (AID 2283066); settings: primary human foreskin fibroblasts; actives raise or lower the signal
# Procedure, shortened: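 Human skin fibroblast cultures receive chemical for 24 h before PAI-1 is measured by ELISA; signal changes are fitted bidirectionally against DMSO-treated wells.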
# [4] = read-out: Intercellular Adhesion Molecule 1 (ICAM1), ICAM1 (gene 3383); assay: BSK_KF3CT_ICAM1: BioMAP Diversity Plus: KF3CT Assay for Intercellular Adhesion Molecule 1 (ICAM1) Biomarker Activity (AID 2283067); settings: primary human keratinocytes with fibroblasts; actives raise or lower the signal
# Procedure, shortened: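 Cell-surface ICAM-1 was measured by ELISA 24 h after dosing primary human skin keratinocytes co-cultured with fibroblasts. Parallel SRB staining tracked overt cytotoxicity. Gain or loss of signal was fitted relative to DMSO.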
# [5] = read-out: Interferon-gamma inducible Protein 10 (IP10), CXCL10 (gene 3627); assay: BSK_KF3CT_IP10: BioMAP Diversity Plus: KF3CT Assay for Interferon-gamma inducible Protein 10 (IP10) Biomarker Activity (AID 2283068); settings: primary human keratinocytes with fibroblasts; actives raise or lower the signal
# Procedure, shortened: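 Signal is secreted/surface IP-10 by ELISA in a human primary skin co-culture of keratinocytes and foreskin fibroblasts, taken 24 h post-dosing; DMSO served as negative control.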
# [6] = BSK_KF3CT_SRB: Viability Assessment in the BioMAP Diversity Plus: KF3CT Assay (AID 2283069); settings: primary human keratinocytes with fibroblasts;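 note: total protein by sulforhodamine B staining as a cytotoxicity measure; read 24 h after compound addition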
# Procedure, shortened: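 SRB read-out at 560 nm (0.1% stain, TCA-fixed cells) gauges overt cytotoxicity in a human skin keratinocyte–fibroblast co-culture 24 h post-dosing. Signal change was fitted bidirectionally relative to DMSO control.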
# [7] = read-out: Interleukin-1 alpha (IL1a), IL1A (gene 3552); assay: BSK_KF3CT_IL1a: BioMAP Diversity Plus: KF3CT Assay for Interleukin-1 alpha (IL1a) Biomarker Activity (AID 2283070); settings: primary human keratinocytes with fibroblasts; actives raise or lower the signal
# Procedure, shortened: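 Primary skin co-culture (keratinocytes, foreskin fibroblasts), 24 h exposure; ELISA for IL-1a; bidirectional curve fit vs DMSO.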
# [8] = read-out: TIMP metallopeptidase inhibitor 2 (TIMP2), TIMP2 (gene 7077); assay: BSK_KF3CT_TIMP2: BioMAP Diversity Plus: KF3CT Assay for TIMP metallopeptidase inhibitor 2 (TIMP2) Biomarker Activity (AID 2283071); settings: primary human keratinocytes with fibroblasts; actives raise or lower the signal
# Procedure, shortened: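 Measurements come from ELISA detection of TIMP-2 at 24 hours in a dosed human keratinocyte and foreskin fibroblast co-culture. DMSO serves as negative control and baseline.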
# [9] = read-out: Transforming growth factor beta 1 (TGFb1), TGFB1 (gene 7040); assay: BSK_KF3CT_TGFb1: BioMAP Diversity Plus: KF3CT Assay for Transforming growth factor beta 1 (TGFb1) Biomarker Activity (AID 2283072); settings: primary human keratinocytes with fibroblasts; actives raise or lower the signal
# Procedure, shortened: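 TGF-b1 ELISA on a 24 h dosed co-culture of human keratinocytes and foreskin fibroblasts; cytotoxicity tracked in parallel cultures by SRB staining.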
# [10] = read-out: C-C motif chemokine 2 (Homo sapiens) (UniProt P13500); assay: BSK_KF3CT_MCP1: BioMAP Diversity Plus: KF3CT Assay for Monocyte Chemoattractant Protein 1 (MCP1/CCL2) Biomarker Activity (AID 2283073); settings: primary human keratinocytes with fibroblasts; actives raise or lower the signal
# Procedure, shortened: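 ELISA read-out of MCP-1, 24 h post-dose, in primary human skin keratinocytes co-cultured with fibroblasts. Parallel SRB staining monitors cytotoxicity; changes fitted both directions relative to DMSO.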
# [11] = read-out: Matrix Metallopeptidase 9 (MMP9), MMP9 (gene 4318); assay: BSK_KF3CT_MMP9: BioMAP Diversity Plus: KF3CT Assay for Matrix Metallopeptidase 9 (MMP9) Biomarker Activity (AID 2283074); settings: primary human keratinocytes with fibroblasts; actives raise or lower the signal;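 note: MMP9 protein level quantified by ELISA in the co-culture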
# Procedure, shortened: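 ELISA read-out of MMP-9 at 24 h post-dosing in a co-culture of human skin keratinocytes and foreskin fibroblasts. Gain or loss of signal was fitted in both directions against DMSO.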
# [12] = read-out: urokinase plasminogen activator (uPA), PLAU (gene 5328); assay: BSK_KF3CT_uPA: BioMAP Diversity Plus: KF3CT Assay for urokinase plasminogen activator (uPA) Biomarker Activity (AID 2283075); settings: primary human keratinocytes with fibroblasts; actives raise or lower the signal
# Procedure, shortened: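 Skin co-culture (keratinocytes + foreskin fibroblasts), human primary; 24 h post-dose; uPA by ELISA; gain/loss fit vs DMSO baseline.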
# CD40, CD40 (gene 958) = assay: BSK_LPS_CD40: BioMAP Diversity Plus: LPS Assay for CD40 Biomarker Activity (AID 2283076); settings: primary human HUVEC with PBMC; actives raise or lower the signal
# Procedure, shortened: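 In the LPS system of human endothelial cells with peripheral blood mononuclear cells, CD40 levels were read by ELISA 24 h post-treatment. Signal changes in either direction were fitted against the DMSO baseline, with parallel SRB protein staining.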
# [13] = read-out: E-selectin (Homo sapiens) (UniProt P16581); assay: BSK_LPS_Eselectin: BioMAP Diversity Plus: LPS Assay for Eselectin Biomarker Activity (AID 2283077); settings: primary human HUVEC with PBMC; actives raise or lower the signal
# Procedure, shortened: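 E-selectin ELISA on LPS-stimulated endothelial cell/PBMC co-cultures, read 24 h post-treatment; gains and losses fitted against DMSO. Parallel SRB staining (0.1% SRB after 10% TCA fixation, 560 nm) flags overt cytotoxicity.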
# [14] = read-out: Interleukin-8 (IL8), CXCL8 (gene 3576); assay: BSK_LPS_IL8: BioMAP Diversity Plus: LPS Assay for Interleukin-8 (IL8) Biomarker Activity (AID 2283078); settings: primary human HUVEC with PBMC; actives raise or lower the signal
# Procedure, shortened: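 ELISA read-out of IL-8 after 24 h chemical treatment of LPS-activated endothelial/PBMC human primary co-cultures. Changes either up or down relative to DMSO; overt cytotoxicity checked by sulforhodamine B staining in parallel wells.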
# [15] = BSK_LPS_SRB: Viability Assessment in the BioMAP Diversity Plus: LPS Assay (AID 2283079); settings: primary human HUVEC with PBMC;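 note: total protein by sulforhodamine B absorbance as a cytotoxicity measure; measured one day after compound addition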
# Procedure, shortened: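 SRB viability endpoint: cells fixed with 10% TCA, stained with 0.1% SRB, read at 560 nm, 24 h post-dose. HUVEC/PBMC co-culture; signal change in either direction scored relative to DMSO.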
# [16] = read-out: Interleukin-1 alpha (IL1a), IL1A (gene 3552); assay: BSK_LPS_IL1a: BioMAP Diversity Plus: LPS Assay for Interleukin-1 alpha (IL1a) Biomarker Activity (AID 2283080); settings: primary human HUVEC with PBMC; actives raise or lower the signal
# Procedure, shortened: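 Readout is IL-1a level by ELISA, 24 h post-dose, fitted as gain or loss relative to DMSO. System: LPS-activated human primary co-culture of vascular endothelium and peripheral blood mononuclear cells, with parallel SRB total-protein cytotoxicity.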
# [17] = read-out: Monocyte Chemoattractant Protein-1 (MCP1), CCL2 (gene 6347); assay: BSK_LPS_MCP1: BioMAP Diversity Plus: LPS Assay for Monocyte Chemoattractant Protein-1 (MCP1) Biomarker Activity (AID 2283081); settings: primary human HUVEC with PBMC; actives raise or lower the signal;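 for AC50: secreted MCP-1 protein quantified by ELISA in culture supernatant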
# Procedure, shortened: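 Secreted MCP-1 read by ELISA at 24 h post-dosing in an LPS-activated co-culture of endothelial cells with peripheral blood mononuclear cells. Fits run in both directions, DMSO as baseline; parallel SRB staining tracks overt cytotoxicity.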
# [18] = BSK_LPS_PGE2: BioMAP Diversity Plus: LPS Assay for Prostaglandin E2 (PGE2) Biomarker Activity (AID 2283082); settings: primary human HUVEC with PBMC; actives raise or lower the signal;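 for AC50: secreted prostaglandin E2 measured by ELISA in LPS-stimulated co-culture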
# Procedure, shortened: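 Primary human endothelial cells and blood mononuclear cells, co-cultured with LPS, receive test chemical; PGE2 ELISA follows at 24 h, with SRB-stained parallel cultures flagging cytotoxicity.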
# [19] = read-out: Macrophage colony-stimulating factor (MCSF), CSF1 (gene 1435); assay: BSK_LPS_MCSF: BioMAP Diversity Plus: LPS Assay for Macrophage colony-stimulating factor (MCSF) Biomarker Activity (AID 2283083); settings: primary human HUVEC with PBMC; actives raise or lower the signal
# Procedure, shortened: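 Bidirectional fitting against DMSO was applied to M-CSF levels read by ELISA at 24 h post-dose. The system pairs human umbilical vein endothelium with peripheral blood mononuclear cells; parallel SRB staining tracked cytotoxicity.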
# E-selectin (Homo sapiens), sequence (P16581 whole entry, looked up): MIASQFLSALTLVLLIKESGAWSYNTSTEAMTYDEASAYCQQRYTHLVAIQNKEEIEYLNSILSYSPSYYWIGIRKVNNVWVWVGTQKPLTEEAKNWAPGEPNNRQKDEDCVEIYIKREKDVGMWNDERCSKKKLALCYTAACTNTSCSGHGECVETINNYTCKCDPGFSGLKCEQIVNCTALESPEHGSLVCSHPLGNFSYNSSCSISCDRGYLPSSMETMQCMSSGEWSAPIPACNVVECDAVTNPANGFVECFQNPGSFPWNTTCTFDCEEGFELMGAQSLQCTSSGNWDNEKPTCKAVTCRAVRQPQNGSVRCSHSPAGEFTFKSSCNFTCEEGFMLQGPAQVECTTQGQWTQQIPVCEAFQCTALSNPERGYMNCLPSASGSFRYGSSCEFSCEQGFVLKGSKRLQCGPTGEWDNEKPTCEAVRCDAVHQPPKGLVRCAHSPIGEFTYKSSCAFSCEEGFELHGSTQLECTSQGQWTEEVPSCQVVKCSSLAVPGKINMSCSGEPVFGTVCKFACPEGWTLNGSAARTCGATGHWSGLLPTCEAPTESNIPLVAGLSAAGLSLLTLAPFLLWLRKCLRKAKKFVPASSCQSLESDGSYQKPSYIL
smiles,measurement,setting,value
O=c1oc2ccccc2c(O)c1C(CC(O)c1ccc(-c2ccc(Br)cc2)cc1)c1ccccc1 (configuration not stated),AC50,[1],6.12 µM (active)
same,AC50,[2],5.3 µM (active)
same,AC50,[3],5.32 µM (active)
same,AC50,[4],5.92 µM (active)
same,AC50,[5],8.62 µM (active)
same,AC50,[6],4.99 µM (active)
same,AC50,[7],5.57 µM (active)
same,AC50,[8],5.28 µM (active)
same,AC50,[9],5.23 µM (active)
same,AC50,[10],10 µM (active)
same,AC50,[11],19.1 µM (active)
same,AC50,[12],5.28 µM (active)
same,AC50,"CD40, CD40 (gene 958)",13 µM (active)
same,AC50,[13],14.3 µM (active)
same,AC50,[14],0.0502 µM (active)
same,AC50,[15],12.4 µM (active)
same,outcome,[16],inactive
same,AC50,[17],19.1 µM (active)
same,outcome,[18],inactive
same,AC50,[19],12.8 µM (active)
CC1(C)[C@H](C(=O)O[C@H](C#N)c2cccc(Oc3ccccc3)c2)[C@@H]1/C=C(\Cl)C(F)(F)F,AC50,[1],0.0141 µM (active)
same,outcome,[1],inactive
same,outcome,[2],inactive
same,outcome,[3],inactive
same,outcome,[4],inactive
same,outcome,[5],inactive
same,outcome,[6],inactive
same,outcome,[7],inactive
same,AC50,[8],0.525 µM (active)
same,outcome,[8],inactive
same,outcome,[9],inactive
same,outcome,[10],inactive
same,AC50,[12],0.12 µM (active)
same,outcome,[12],inactive
same,outcome,"CD40, CD40 (gene 958)",inactive
same,outcome,[13],inactive
same,AC50,[14],0.0495 µM (active)
same,outcome,[14],inactive
same,outcome,[15],inactive
same,AC50,[16],21.3 µM (active)
same,outcome,[16],inactive
same,outcome,[17],inactive
same,AC50,[18],904 nM (active) and 862 nM (active)
same,outcome,[19],inactive
CCCCCCCCCCCCc1cccc(S(=O)(=O)O)c1,AC50,[1],28.3 µM (active)
same,AC50,[2],12 µM (active)
same,AC50,[3],9.68 µM (active)
same,AC50,[4],28.4 µM (active)
same,AC50,[5],16.5 µM (active)
same,AC50,[6],26.5 µM (active)
same,AC50,[7],33.3 µM (active)
same,AC50,[10],28.7 µM (active)
same,AC50,[11],18 µM (active)
same,AC50,[12],29.6 µM (active)
same,outcome,"CD40, CD40 (gene 958)",inactive
same,outcome,[13],inactive
same,outcome,[14],inactive
same,outcome,[15],inactive
same,outcome,[16],inactive
same,outcome,[17],inactive
same,outcome,[18],inactive
same,outcome,[19],inactive
